Source: PubChem BioAssay (NCI)
This is part of a sample that, as a whole, favours compounds with a hit. Of some 79,000 tested, about 15% had one in any assay. A number with no mark means an inactive call. Calls of active or inactive are those of the source. Cut-off read from the data, not from the text of the source: active = growth inhibition above about 70%; inactive = the rest. Where a SMILES comes first, the peptide text is derived from it.

Key:
[1] = NCI Yeast Anticancer Drug Screen. Data for the rad50 strain (AID 155);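 note: 0% = growth of vehicle-only cultures of the same strain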; settings: S. cerevisiae rad50 strain growth inhibition; at 50.0 µM; hits give high values
Summary of the method: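 Cells are treated with compound, grown, and their growth is then scored against vehicle-only cultures of the same repair-deficient yeast strain.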

[2] = NCI Yeast Anticancer Drug Screen. Data for the mec2-1 strain (AID 157); settings: S. cerevisiae mec2-1 strain, at 50.0 µM, hits give high values
Summary of the method: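 Strain: mec2-1 (DNA repair/cell cycle alteration). Compound exposure, then growth measured; inhibition expressed relative to vehicle.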

[3] = NCI Yeast Anticancer Drug Screen. Data for the sgs1 mgt1 strain (AID 161);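 note: 0% = growth of cultures given vehicle only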; settings: S. cerevisiae sgs1 mgt1 strain, at 50.0 µM, hits give high values
Summary of the method: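 Inhibition of yeast growth, normalised to vehicle-treated controls, is reported for a strain bearing genetic alterations in DNA damage repair.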

[4] = NCI Yeast Anticancer Drug Screen. Data for the cln2 rad14 strain (AID 165);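 note: 0% = growth equal to vehicle treated cultures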; settings: S. cerevisiae cln2 rad14 strain, at 50.0 µM, hits give high values
Summary of the method: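 Compounds are applied to the cln2 rad14 yeast strain, and growth is then compared with that of vehicle-treated cultures to give inhibition.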

[5] = NCI Yeast Anticancer Drug Screen. Data for the bub3 strain (AID 167); settings: S. cerevisiae bub3 mutant strain, at 50.0 µM, hits give high values
Summary of the method: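 Part of a panel of yeast mutants defective in DNA damage repair or cell cycle regulation. Each strain is grown with compound, and inhibition is calculated relative to solvent-treated cultures.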

[6] = NCI Yeast Anticancer Drug Screen. Data for the mlh1 rad18 strain (AID 175); settings: S. cerevisiae mlh1 rad18 strain growth inhibition; at 50.0 µM; hits give high values
Summary of the method: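 Read-out is yeast growth inhibition, calculated against vehicle-only controls. The compound was applied to a strain engineered with DNA damage repair alterations.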

SMILES: CC(C)CC(NC(=O)C(NC(=O)C(N)C(C)O)C(C)C)C(=O)O (stereo not drawn) (H-Thr-Val-Leu-OH; configuration not given here)
- growth inhibition [1]: 5.9%
- growth inhibition [2]: 3.1%
- growth inhibition [3]: 3.5%
- growth inhibition [4]: 5.95%
- growth inhibition [5]: 4.75%
- growth inhibition [6]: -1.5%

SMILES: CCOC(=O)C1CN2C(=O)CCC2C1=O (stereo unspecified)
- growth inhibition [1]: -5.65%
- growth inhibition [2]: 15.2%
- growth inhibition [3]: 8.7%
- growth inhibition [4]: -5.85%
- growth inhibition [5]: 15.4%
- growth inhibition [6]: 4.7%

SMILES: CCc1ccc(NC(=O)Nc2ccc(Cl)cc2)cc1
- growth inhibition [1]: -3.2%
- growth inhibition [2]: 7.75%
- growth inhibition [3]: -8.65%
- growth inhibition [4]: -16.9%
- growth inhibition [5]: -0.8%
- growth inhibition [6]: -12.6%

SMILES: NC(=O)CCCCCCCCCCBr
- growth inhibition [1]: 15.6%
- growth inhibition [2]: 21.2%
- growth inhibition [3]: 8.85%
- growth inhibition [4]: 20.2%
- growth inhibition [5]: 22.8%
- growth inhibition [6]: 42.3%

SMILES: CC(=O)OCOC(=O)CN(CC(=O)OCOC(C)=O)Cc1cc2c(cc1OC(C)=O)Oc1cc(OC(C)=O)c(CN(CC(=O)OCOC(C)=O)CC(=O)OCOC(C)=O)cc1C21OC(=O)c2ccccc21
- growth inhibition [1]: 14.1%
- growth inhibition [2]: 9.1%
- growth inhibition [3]: 15.2%
- growth inhibition [4]: 14.8%
- growth inhibition [5]: -5%
- growth inhibition [6]: 35.1%

SMILES: Cc1ccc(S(=O)(=O)OC2CC(C(C)(C)C)CCC2c2ccccc2)cc1 (stereo unspecified)
- growth inhibition [1]: -29.1%
- growth inhibition [2]: -7%
- growth inhibition [3]: -48.9%
- growth inhibition [4]: -84.2%
- growth inhibition [5]: -5.15%
- growth inhibition [6]: 5.9%

SMILES: COc1ccc2c(Cl)ccnc2c1OC
- growth inhibition [1]: 15.3%
- growth inhibition [2]: 6.1%
- growth inhibition [3]: 10.9%
- growth inhibition [4]: -15%
- growth inhibition [5]: 23.4%
- growth inhibition [6]: 21.8%

SMILES: Brc1ccc(C2NC(c3ccccc3)c3c(ccc4ccccc34)O2)cc1 (stereo unspecified)
- growth inhibition [1]: 90% (active)
- growth inhibition [2]: 77.7% (active)
- growth inhibition [3]: 90.9% (active)
- growth inhibition [4]: 61.2%
- growth inhibition [5]: 52.3%
- growth inhibition [6]: 86.4% (active)

SMILES: O=[N+]([O-])c1ccc(NCn2c(=S)sc3ccccc32)cc1
- growth inhibition [1]: 13.7%
- growth inhibition [2]: -27%
- growth inhibition [3]: 11.4%
- growth inhibition [4]: 2.15%
- growth inhibition [5]: 2.8%
- growth inhibition [6]: 3.6%

SMILES: [N-]=[N+]=NC(c1ccccc1)S(=O)c1ccccc1 (stereo unspecified)
- growth inhibition [1]: 98.1% (active)
- growth inhibition [2]: 98.5% (active)
- growth inhibition [3]: 95.8% (active)
- growth inhibition [4]: 48%
- growth inhibition [5]: 96.3% (active)
- growth inhibition [6]: 91% (active)

SMILES: CCOC(=O)C(CN1CCN(CC(NC=O)(C(=O)OCC)C(=O)OCC)CC1)(NC=O)C(=O)OCC
- growth inhibition [1]: -17.1%
- growth inhibition [2]: -28.3%
- growth inhibition [3]: -11.9%
- growth inhibition [4]: -0.5%
- growth inhibition [5]: 1.15%
- growth inhibition [6]: -30.1%

SMILES: COc1ccc(C(=O)N/N=C/c2cccc3ccccc23)cc1
- growth inhibition [1]: -3%
- growth inhibition [2]: 36.5%
- growth inhibition [3]: 13%
- growth inhibition [4]: -23.1%
- growth inhibition [5]: 43.8%
- growth inhibition [6]: 33.6%

SMILES: CCOC(=O)C1CN(C2CCCCC2)CCC1=O (stereo unspecified)
- growth inhibition [1]: -2.45%
- growth inhibition [2]: -26.6%
- growth inhibition [3]: 4.85%
- growth inhibition [4]: -37%
- growth inhibition [5]: 1.4%
- growth inhibition [6]: -24.4%

SMILES: COC(=O)C1(CC(=O)C2CC2)NC(=S)NC(=O)C1C#N (stereo unspecified)
- growth inhibition [1]: 13.2%
- growth inhibition [2]: -10.2%
- growth inhibition [3]: -12.3%
- growth inhibition [4]: -8.6%
- growth inhibition [5]: -21.4%
- growth inhibition [6]: 5.2%

SMILES: CCCCNC(=S)C(=S)NCCCC
- growth inhibition [1]: 10.7%
- growth inhibition [2]: -0.3%
- growth inhibition [3]: 0.05%
- growth inhibition [4]: 26.9%
- growth inhibition [5]: 17.4%
- growth inhibition [6]: -11.2%

SMILES: C[N+]1(C)N=C([O-])N(CCCCCCN2C(=O)[N+](C)(C)N=C2[O-])C1=O
- growth inhibition [1]: 10.3%
- growth inhibition [2]: -13.1%
- growth inhibition [3]: 15.1%
- growth inhibition [4]: 9.55%
- growth inhibition [5]: 8.65%
- growth inhibition [6]: 15%

SMILES: COC(=O)C1(Cc2ccccc2)Cc2ccccc2C1=O (stereo unspecified)
- growth inhibition [1]: -3.1%
- growth inhibition [2]: 3%
- growth inhibition [3]: 37.7%
- growth inhibition [4]: 33.9%
- growth inhibition [5]: 39.2%
- growth inhibition [6]: -3%

SMILES: O=S(Cc1ccccc1)/C(=C/NC(=S)N=Nc1c(O)[nH]c2ccccc12)c1ccccc1 (stereo unspecified)
- growth inhibition [1]: 15.3%
- growth inhibition [2]: -11.1%
- growth inhibition [3]: 14.2%
- growth inhibition [4]: 33.2%
- growth inhibition [5]: -4.1%
- growth inhibition [6]: -3.1%

SMILES: O=CNn1cn[nH]c1=S
- growth inhibition [1]: 1.9%
- growth inhibition [2]: -2.65%
- growth inhibition [3]: -17.6%
- growth inhibition [4]: 4.25%
- growth inhibition [5]: 8.75%
- growth inhibition [6]: 6.95%

SMILES: NC1c2ccccc2CCc2ccccc21
- growth inhibition [1]: 13.6%
- growth inhibition [2]: -13.7%
- growth inhibition [3]: 17.6%
- growth inhibition [4]: 3.55%
- growth inhibition [5]: 6.8%
- growth inhibition [6]: 6.8%

SMILES: CC(C)(C)C(O)CC(O)(C(F)(F)F)C(F)(F)F (stereo unspecified)
- growth inhibition [1]: -2.45%
- growth inhibition [2]: -21.1%
- growth inhibition [3]: -12.8%
- growth inhibition [4]: 19.6%
- growth inhibition [5]: -5.9%
- growth inhibition [6]: -1.9%
